Values joined by “and” are separate entries in the source; they are usually repeats but may differ in a detail not shown here. Identical values can stand only once. Records with an inconclusive call do not appear. A call without a number means that no potency is given here. Active and inactive are the calls of the source. Unless noted, calls follow the shape of the dose curve; as a rule, active = well fitted curve in the direction sought with a large enough effect in the repeat runs; inconclusive = weak or mixed curves; inactive = no such curve, though single readings can be large; an effect the other way counts as inactive or inconclusive.
Experiments:
[1] = qHTS assay to identify small molecule antagonists of the vitamin D receptor (VDR) signaling pathway - cell viability counter screen (AID 743225); also: nearly all actives have a fitted effect of over 50% in size; also: potency is read from the fitted curve at half-maximal effect
Procedure, shortened: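 Compounds were pinned onto VDR-bla HEK 293T cells together with 1-alpha,25-dihydroxyvitamin D3 at 3 nM final. After 16 h at 37C and 5% CO2 plus the reporter readout, cell viability was measured by CellTiter-Glo luminescence (30 min, room temperature).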

[2] = qHTS assay to identify small molecule agonists of the endoplasmic reticulum stress response signaling pathway - cell viability counter screen (AID 1159517; calls by dose curve; also: nearly all actives have a fitted effect of over 50% in size; also: potency is read from the fitted curve at half-maximal effect)
Procedure, shortened: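 Cytotoxicity of test compounds toward ESRE-bla HeLa cells was assessed after 5 hr exposure. The luminescent CellTiter-Glo signal was measured 30 min after reagent addition.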

[3] = biological target: Nuclear receptor ROR-gamma (Homo sapiens) (UniProt P51449); assay: qHTS assay to identify small molecule antagonists of the retinoid-related orphan receptor gamma (ROR-gamma) signaling pathway (AID 1159521; also: nearly all actives have a fitted effect of over 50% in size; also: potency is read from the fitted curve at half-maximal effect)
Procedure, shortened: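 Test compounds were applied to Tet-on RORγ CHO cells 2 h ahead of doxycycline hyclate (1 uM final). Luciferase reporter activity was quantified by luminescence after 16 h at 37 C and 5% CO2.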

[4] = qHTS assay to identify small molecule agonists of the AP-1 signaling pathway - cell viability counter screen (AID 1159525; calls by dose curve; also: nearly all actives have a fitted effect of over 55% in size; also: potency is read from the fitted curve at half-maximal effect)
Procedure, shortened: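 Each titration point was normalised to DMSO and tetra n-octyl ammonium bromide controls. The read was Cell Titer Glo luminescence after 30 min at RT, following 5 h compound exposure of ME-180 AP-1-bla cells at 37 °C.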

[5] = qHTS assay to identify small molecule agonists of the RXR signaling pathway - cell viability counter screen (AID 1159529); also: nearly all actives have a fitted effect of over 50% in size; also: potency is read from the fitted curve at half-maximal effect
Procedure, shortened: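 Compounds dissolved in DMSO were pinned onto HEK 293T cells carrying a beta-lactamase reporter under RXR-alpha control and incubated 16 hr. Cytotoxicity was then quantified by CellTiter-Glo luminescence.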

[6] = qHTS assay to identify small molecule antagonists of the retinoid acid receptor (RAR) signaling pathway - cell viability counter screen (AID 1159551); also: nearly all actives have a fitted effect of over 35% in size; also: potency is read from the fitted curve at half-maximal effect
Procedure, shortened: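 C3RL4 RARE-luciferase line; cpds + retinol 1 uM final, 6 h, 37 C/5% CO2; CellTiter-Glo ATP luminescence, 30 min RT.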

[7] = qHTS assay to identify small molecule antagonists of the retinoid-related orphan receptor gamma (ROR-gamma) signaling pathway - cell viability counter screen (AID 1159520); also: nearly all actives have a fitted effect of over 50% in size; also: potency is read from the fitted curve at half-maximal effect
Procedure, shortened: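 Tet-on ROR gamma CHO cells (1,000/well) were plated 4 hr, given compounds in DMSO for 2 hr at 37 C, then induced with 1 uM final doxycycline for 16 hr. Viability was read as ATP by CellTiter-Glo luminescence after 30 min.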

[8] = biological target: Retinoic acid receptor RXR-alpha (Homo sapiens) (UniProt P19793); assay: qHTS assay to identify small molecule agonists of the RXR signaling pathway (AID 1159527; calls by dose curve; also: nearly all actives have a fitted effect of over 35% in size; also: potency is read from the fitted curve at half-maximal effect)
Retinoic acid receptor RXR-alpha (Homo sapiens), sequence (P19793 whole entry, looked up): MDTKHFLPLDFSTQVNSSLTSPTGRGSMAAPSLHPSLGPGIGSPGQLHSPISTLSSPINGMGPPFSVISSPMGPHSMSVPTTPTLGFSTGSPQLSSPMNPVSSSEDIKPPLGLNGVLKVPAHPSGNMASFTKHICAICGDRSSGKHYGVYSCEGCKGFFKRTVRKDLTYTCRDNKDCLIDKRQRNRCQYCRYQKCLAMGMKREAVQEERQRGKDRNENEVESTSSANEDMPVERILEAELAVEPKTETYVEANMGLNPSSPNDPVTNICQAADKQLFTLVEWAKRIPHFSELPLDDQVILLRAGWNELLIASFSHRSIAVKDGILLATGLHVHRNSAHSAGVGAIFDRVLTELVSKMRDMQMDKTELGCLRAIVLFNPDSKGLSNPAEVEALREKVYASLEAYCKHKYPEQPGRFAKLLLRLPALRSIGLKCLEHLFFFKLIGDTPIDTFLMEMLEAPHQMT
Procedure, shortened: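 Using 9-cis retinoic acid as the reference agonist, chemicals were tested in HEK 293T cells […] for 16 hr; substrate loading lasted 2 hr at room temperature.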

[9] = qHTS assay to identify small molecule agonists of the AP-1 signaling pathway (AID 1159526; calls by dose curve)

| SMILES | Potency [1] | Potency [2] | Potency [3] | Potency [4] | Potency [5] | Potency [6] | Potency [7] | Potency [8] | Potency [9] |
| --- | --- | --- | --- | --- | --- | --- | --- | --- | --- |
| CCCOc1sc(C(=O)N2CCC(c3cc(CN)ccc3F)CC2)c(C)c1Br | 35.7 µM (active) | 44.9 µM (active) | 28.1 µM (active) | 44.9 µM (active) | 17.9 µM (active) | 62.8 µM (active) |  |  |  |
| CC1=C(/C=C/C(C)=C/C=C/C(C)=C\C=O)C(C)(C)CCC1 |  | 41.3 µM (active) |  |  | 52 µM (active) | inactive | 57.9 µM (active) | 0.328 µM (active) |  |
| Clc1ccc(C(Cn2ccnc2)OCc2c(Cl)cccc2Cl)c(Cl)c1 (stereo unspecified) | inactive | inactive | 13.3 µM (active) |  | 26.8 µM (active) | inactive |  |  |  |
| Cc1occc1SSc1ccoc1C | inactive | inactive | inactive | inactive | inactive | inactive |  |  |  |
| CCCCC(CC)COC(=O)c1ccc(O)cc1 (stereo unspecified) | 15.4 µM (active) and 38.9 µM (active) | 49 µM (active) |  | 24.5 µM (active) and 49 µM (active) | 38.8 µM (active) and 49 µM (active) |  |  |  |  |
| CCCCCCC(C)OC(=O)COc1nc(F)c(Cl)c(N)c1Cl (stereo unspecified) | 49 µM (active) | 54.9 µM (active) |  | 49 µM (active) | 34.7 µM (active) |  |  |  |  |
| Clc1ccccc1CN1CCc2sccc2C1 | inactive | inactive |  |  | inactive | inactive | inactive |  |  |
| CC(C)(c1cc(Br)c(O)c(Br)c1)c1cc(Br)c(O)c(Br)c1 | 43.5 µM (active) | 48.8 µM (active) and 15.5 µM (active) |  | 48.8 µM (active) and 48.9 µM (active) | 54.8 µM (active) and 48.9 µM (active) and 46.3 µM (active) | inactive | 60.9 µM (active) | inactive |  |
| COc1cc(C=C2CCC/C(=C\c3ccc(O)c(OC)c3)C2=O)ccc1O |  | inactive |  | 26.8 µM (active) |  | inactive | 29.8 µM (active) |  |  |
| CCOC(=O)[C@@](C)(N)Cc1ccc(O)c(O)c1 | inactive | inactive |  |  | inactive | inactive | inactive |  | inactive |
| CN(C)CCCN1c2ccccc2CCc2ccccc21 | inactive | inactive |  | inactive | inactive |  | inactive |  |  |
| O=Nc1ccc(NO)cc1 | inactive | inactive |  | inactive | inactive |  |  | inactive |  |
| CC(C)c1cccc(C(C)C)c1N1C(=O)c2ccc(O)cc2C1=O | 49 µM (active) | inactive |  |  |  | 61.1 µM (active) | 27.3 µM (active) |  |  |
| COc1ccc2sc(C(=O)Nc3nnn[nH]3)c(OC(C)C)c2c1 | inactive | 19.4 µM (active) | 12.1 µM (active) | inactive |  | inactive |  |  |  |
| CC(C)(C)c1cc(/C=C2\SC(=N)NC2=O)cc(C(C)(C)C)c1O | 43.6 µM (active) | 54.9 µM (active) |  | inactive |  | inactive |  |  |  |
| COc1ccc(-n2nc(CCC(=O)N(C)O)cc2-c2ccc(Cl)cc2)cc1 | inactive | inactive |  | inactive |  | inactive | inactive |  |  |
| Cc1ccc(-n2[nH]c(C)c(N=Nc3cccc(-c4cccc(C(=O)O)c4)c3O)c2=O)cc1C | inactive | inactive |  | 26.8 µM (active) |  | inactive |  | inactive |  |
| O=C(O)CCn1c2c(c3ccccc31)C[C@H](NS(=O)(=O)c1ccc(F)cc1)CC2 | inactive | inactive |  | inactive | inactive | inactive | inactive |  |  |

| SMILES | Potency [1] | Potency [2] | Potency [3] | Potency [4] | Potency [5] | Potency [6] | Potency [7] | Potency [8] | Potency [9] |
| --- | --- | --- | --- | --- | --- | --- | --- | --- | --- |
| CCCCCCCCCCOCC(O)CN (stereo unspecified) |  | 21.3 µM (active) | 26.6 µM (active) |  |  |  |  |  | inactive |
| Cc1c(C)n(Cc2ccccc2)c2ccc(C(=O)OCCN(C)C)cc12 |  | inactive |  | inactive |  | inactive |  |  |  |
| CCCCCCCCCCCCCOP(=O)(O)O |  | 30.9 µM (active) |  | inactive | inactive |  | inactive |  |  |
| CN1[C@@H]2CC[C@H]1CC(OC(=O)C(CO)c1ccccc1)C2 (stereo partly specified) |  | inactive |  | inactive | 48.9 µM (active) | inactive | inactive | inactive | inactive |
| Oc1c(Br)cc(Br)c2cccnc12 |  | inactive |  | inactive | 1.51 µM (active) | inactive |  |  |  |
| C=CCCCCCCC=C | inactive | 55.1 µM (active) |  | inactive |  | inactive | inactive |  | inactive |
| Clc1ccc(C(Cn2ccnc2)OCc2ccsc2Cl)c(Cl)c1 (stereo unspecified) |  | inactive | 23.7 µM (active) |  |  |  |  |  |  |
| CCCSS/C(CCO)=C(\C)N(C=O)Cc1cnc(C)nc1N | inactive | inactive | inactive |  |  | inactive |  |  | inactive |
| C[n+]1c2cc(N)ccc2cc2ccc(N)cc21 (tested in a mixture with another compound) |  | inactive |  | inactive |  |  |  |  |  |
| Nc1cc(Cl)c([N+](=O)[O-])cc1O | inactive | inactive | inactive | inactive | inactive |  |  | inactive |  |
| COc1nccnc1CC(C)C |  |  | inactive | inactive | inactive | inactive | inactive | inactive | inactive |
| CCc1cccc(CC)c1NC(=O)C(=O)O |  |  | inactive | inactive | inactive | inactive | inactive | inactive | inactive |
| Cc1c(-c2ccc(O)cc2)n(Cc2ccc(OCCN3CCCCCC3)cc2)c2ccc(O)cc12 |  | inactive |  |  | 26.8 µM (active) |  |  |  |  |
| O=C[C@H](O)[C@H](O)[C@H](O)CO |  |  | inactive | inactive |  |  | inactive | inactive | inactive |
| CCCCCCCCCCCCCc1ccccc1 |  |  | inactive | inactive | inactive |  | inactive | inactive | inactive |
| CCc1ccc(C)nc1 |  |  | inactive | inactive |  |  | inactive | inactive | inactive |
| CCN(CC)c1ccc(N)cc1 | inactive | inactive |  |  |  |  |  |  |  |
| CCCCCCCCCCCCN(CCO)CCO | 43.5 µM (active) | 43.5 µM (active) |  |  | 24.4 µM (active) | 68.3 µM (active) |  |  |  |

Source: PubChem BioAssay (Tox21)
